Most compounds without a hit are left out; they make up all but 1.9% or so of the library.
FPR ligand – human FPR ligands by binding competition, primary screen, cell-based, FPRL1 counter-screen, flow cytometry | inhibition, % (no concentration beside the values) | 24,000 tested, 0.74% active | fMet-Leu-Phe receptor (Homo sapiens), P21462 | FPR-expressing cells, fluorescent ligand binding
Target sequence (P21462 whole entry, looked up): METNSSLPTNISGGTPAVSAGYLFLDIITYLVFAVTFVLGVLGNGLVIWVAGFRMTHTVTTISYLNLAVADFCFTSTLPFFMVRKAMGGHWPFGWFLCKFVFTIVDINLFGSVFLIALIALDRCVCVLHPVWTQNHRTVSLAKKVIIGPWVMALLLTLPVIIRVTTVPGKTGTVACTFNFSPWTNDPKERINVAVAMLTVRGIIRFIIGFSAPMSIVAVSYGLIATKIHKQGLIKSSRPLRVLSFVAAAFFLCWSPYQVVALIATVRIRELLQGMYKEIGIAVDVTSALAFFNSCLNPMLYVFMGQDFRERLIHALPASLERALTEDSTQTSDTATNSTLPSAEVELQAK
Prostate diff – activators of LNCaP prostate cell differentiation, primary screen, flow cytometry side scatter; 4 d; side scatter shift, % at 10 µM; 24,000 tested, 0.56% active;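 active means side scatter shift above 30%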;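 further: androgen-responsive LNCaP prostate cancer cells in charcoal-stripped serum medium; higher shift means more granular cells and more differentiation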
VLA-4 antagonist – inhibitors of LDV-FITC binding to Mn2+-activated VLA-4, primary screen, Jurkat cells; LDV-FITC binding with Mn2+, flow cytometry; 100% = Mn2+-driven binding gain fully reversed; inhibition, % at 10 µM (by protocol); 24,000 tested, 0.2% active;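 active means inhibition above 50%; inconclusive means compound itself fluorescent, judged against control cell fluorescence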
FPRL1 ligand – human FPRL1 ligands by binding competition, primary screen, cell-based, FPR counter-screen, flow cytometry; N-formyl peptide receptor 2 (Homo sapiens), P25090; FPRL1-expressing cells, fluorescent ligand binding inhibition; inhibition, % (no concentration beside the values); 24,000 tested, 0.3% active; AID 441, 2006
Target sequence (P25090 whole entry, looked up): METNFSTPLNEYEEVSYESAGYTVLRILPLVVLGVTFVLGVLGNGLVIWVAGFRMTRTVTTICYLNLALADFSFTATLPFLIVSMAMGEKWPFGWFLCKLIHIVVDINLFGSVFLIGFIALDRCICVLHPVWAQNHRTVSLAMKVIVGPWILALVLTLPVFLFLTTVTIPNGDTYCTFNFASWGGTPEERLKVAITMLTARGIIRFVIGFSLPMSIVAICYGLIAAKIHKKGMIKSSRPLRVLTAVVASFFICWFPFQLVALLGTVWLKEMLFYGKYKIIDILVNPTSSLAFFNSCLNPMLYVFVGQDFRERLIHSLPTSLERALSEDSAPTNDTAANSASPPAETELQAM
VLA-4 allo ag – enhancers of LDV-FITC binding to VLA-4 integrin, primary screen, Jurkat cells, flow cytometry; 24,000 tested, under 10 active; activation, % at 10 µM (by protocol); Integrin alpha-4 (Homo sapiens), P13612;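 active means fluorescent ligand binding to cells raised by more than 40% of the manganese-induced maximum; inconclusive means compound's own fluorescence above 85% of the ligand control signal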
Jurkat autofluor – compound autofluorescence on Jurkat cells, primary screen, artefact control for VLA-4 allosteric ligand project, cell-based, flow cytometry. fluorescence ratio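 (tested at 10 µM compound in the well)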. active compounds read high; 1 = vehicle-only cell background. AID 576, 2007. 24,000 tested, 0.61% active;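 active means fluorescence ratio above 2.44, which is 1 plus 3 SD of all ratios; inconclusive means signal too bright to measure linearly, ratio around 10 or more; inactive means fluorescence ratio below 2.44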;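 further: green fluorescence of cells measured with 488 nm excitation and 530 nm emission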
Large screens that a line does not name were inactive. Unless noted, no stated cut-off is given here; in the data, active means inhibition above about 30%; inconclusive means no clear call, values can overlap the other calls; inactive means below that.

COc1cc(C2C(C(=O)c3ccco3)=C(O)C(=O)N2c2cc(C)on2)cc(Br)c1O (centres undefined)	FPR ligand 39, FPRL1 ligand 31 (no result: Prostate diff, VLA-4 antagonist, VLA-4 allo ag, Jurkat autofluor)
CCOC(=O)N1CCC(NC(=O)c2cc(C(=O)Nc3cccc(OC)c3)ccc2CO)CC1	none
Cc1cccc(N2CCN(C(=O)COc3cc(=O)n(C)c4ccccc34)CC2C)c1 (centres undefined)	none
CCCOc1ccc(C(CC(=O)O)NS(=O)(=O)c2ccc(NC(C)=O)cc2)cc1 (centres undefined)	none
Cc1ccc(-c2cc3nc4c(c(=O)n3[nH]2)CCCC4)cc1	none
CCC1Oc2ccc(C)cc2N(CC(=O)NCc2cccc(OC)c2)C1=O (centres undefined)	none
O=C(Nc1nnc(-c2ccccc2Cl)o1)c1ccc(S(=O)(=O)N2CCCCCC2)cc1	FPR ligand 31.4
Cc1nc2ccccc2c2oc(C(=O)NCc3ccccn3)cc12	none
CCCCNC(=O)OCCNC(=O)NC	none
COc1cccc2c1C(=O)c1c(O)c3c(c(O)c1C2=O)C[C@@](O)(C(=O)CO)C[C@@H]3O[C@H]1C[C@H](N)[C@H](O)[C@H](C)O1	VLA-4 antagonist inconclusive, VLA-4 allo ag inconclusive, Jurkat autofluor 6.26
c1cc(-c2nc3ccccc3o2)nc(-c2nc3ccccc3o2)c1	none
Cc1nnc(N2C(=O)C(O)=C(C(=O)c3ccco3)C2c2ccc(F)cc2)s1 (centres undefined)	none
O=C1CS/C(=N\C(=O)N2c3ccccc3Sc3ccccc32)N1	none
COc1ccccc1N1CCN(c2nc3ccccc3nc2C(C#N)C(=O)OC(C)C)CC1 (centres undefined)	Prostate diff 30.0
Cc1cc(NC(=O)c2noc3c2CCc2ccccc2-3)n(-c2ccccc2)n1	Prostate diff 35.0
CCOC(=O)Cn1c(=O)oc2cc(S(=O)(=O)Nc3ccc(F)cc3)ccc21	VLA-4 antagonist inconclusive, VLA-4 allo ag inconclusive
C=CCn1c(SCCCC)nc(O)cc1=O	FPR ligand 56
Cc1nc(C)c(C(=O)C2=C(O)C(=O)N(CCCn3ccnc3)C2c2ccccc2)s1 (centres undefined)	none
COc1ccc(OC)c(NC(=O)C2CCCCC2C(=O)O)c1 (centres undefined)	none (no result: Prostate diff, VLA-4 antagonist, VLA-4 allo ag, Jurkat autofluor)
CCOC(=O)N1CCC(NC(=O)c2cc(C(=O)Nc3ccc(OC)c(OC)c3)ccc2CO)CC1	VLA-4 antagonist inconclusive, FPRL1 ligand 34
Cc1nn(-c2ccccc2)c2c1C(O)n1c(nc3ccccc31)S2 (centres undefined)	VLA-4 antagonist inconclusive, VLA-4 allo ag inconclusive
COc1ccc(NC(=O)C(c2ccc(C)cc2)N(C)C(=O)c2cnccn2)cc1 (centres undefined)	FPRL1 ligand 38.3
Cc1noc(/C=C/c2ccco2)c1S(=O)(=O)N1CCC(C(=O)N2CCc3ccccc3C2)CC1	Prostate diff 43.0
CCc1cccc(NC(=O)CN(c2ccc(OC)cc2)S(=O)(=O)c2c(C)n[nH]c2C)c1	VLA-4 antagonist 62.0
CC(=O)c1c(C)nc(-c2ccc(Cl)cc2)nc1N=CN(C)C	VLA-4 antagonist inconclusive, VLA-4 allo ag inconclusive, Jurkat autofluor 3.19
Cc1ccc2c(c1)NC(=O)C(CC(=O)NCCCN1CCN(c3cc(Cl)ccc3C)CC1)O2 (centres undefined)	Prostate diff 44.0
O=C(NCC1CCCO1)c1sc(=S)n2c1[nH]c(=O)c1ccc(C(=O)N3CCCCC3)cc12 (centres undefined)	none
CCCOc1ccc(/C(O)=C2/C(=O)C(=O)N(CCCn3ccnc3)C2c2ccco2)cc1 (centres undefined)	none (no result: Prostate diff, VLA-4 antagonist, VLA-4 allo ag, Jurkat autofluor)
Cc1cc(C)cc(-n2nnc(C(=O)NCc3ccccc3Cl)c2N)c1	VLA-4 antagonist inconclusive, VLA-4 allo ag inconclusive, Jurkat autofluor 2.8
CCn1c(C)cc(=S)c2ccccc21	none
CCOC(=O)c1c(C)oc2c1c(C=NCc1ccccn1)c(O)c1ccccc12	VLA-4 antagonist inconclusive, VLA-4 allo ag inconclusive, Jurkat autofluor 2.86
CCN(CCCc1ccccc1)CCCc1ccccc1	FPR ligand 53.6
COc1c(C)cccc1C(=O)Nc1cc(-c2nn3c(C)nnc3s2)ccc1C	none
O=C(Cc1ccc(-n2cccc2)cc1)N1CCc2ccccc21	VLA-4 antagonist inconclusive, VLA-4 allo ag inconclusive, Jurkat autofluor 4.92
Cc1cccn2c(=O)c3cc(C(=O)N(C)C)n(C)c3nc12	VLA-4 antagonist inconclusive, VLA-4 allo ag inconclusive, Jurkat autofluor 3.09
CCOc1cccc(NC(=O)C2CC(=O)N(C)C(=Nc3cccc(F)c3)S2)c1 (centres undefined)	none
CCOc1ccc(-c2cc(C(=O)NCCCN3CCN(CC)CC3)c3ccccc3n2)cc1	Prostate diff 37.0
O=c1c2c(nc3c(-c4ccccc4)c[nH]n13)CCCC2	none (no result: Prostate diff, VLA-4 antagonist, VLA-4 allo ag, Jurkat autofluor)
O=C(CN1CCN(Cc2ccc3c(c2)OCO3)CC1)N1CCc2[nH]c3ccc(F)cc3c2C1	Prostate diff 50.0
CC(C)(C)OC(=O)N1CCC(C(=O)N2CCCCCC2)CC1	Prostate diff 31.0
Nc1ccnc(C(F)(F)F)c1C(=O)c1ccccc1	none
Cc1nn(Cc2ccc(F)cc2)c(C)c1NC(=O)c1cc(-c2ccc3c(c2)OCO3)on1	Prostate diff 30.0
O=C(C1=C(O)C(=O)N(CC2CCCO2)C1c1cccnc1)c1ccco1 (centres undefined)	FPR ligand 38.7 (no result: Prostate diff, VLA-4 antagonist, VLA-4 allo ag, Jurkat autofluor)
COc1ccc(CN(Cc2cc3cc4c(cc3[nH]c2=O)OCO4)C(=O)NC2CCCCC2)cc1	none
CCOC(=O)C1CCN(CC(O)COc2ccc(C(C)=O)cc2)CC1 (centres undefined)	FPR ligand 34.6
Cc1cc(N2C(=O)C(O)=C(C(=O)c3ccco3)C2c2cccnc2)no1 (centres undefined)	FPRL1 ligand 30 (no result: Prostate diff, VLA-4 antagonist, VLA-4 allo ag, Jurkat autofluor)
CCCCCNC(=O)c1ccc2c(=O)[nH]c3c(C(=O)NCC4CCCO4)sc(=S)n3c2c1 (centres undefined)	FPR ligand 40, VLA-4 antagonist inconclusive, VLA-4 allo ag inconclusive
O=C(C1=C(O)C(=O)N(CCOCCO)C1c1cccs1)c1cccs1 (centres undefined)	FPR ligand 70.6 (no result: Prostate diff, VLA-4 antagonist, VLA-4 allo ag, Jurkat autofluor)
CCOC(=O)C1CCN(c2c(NCCCN3CCN(Cc4ccccc4)CC3)c(=O)c2=O)CC1	none
O=C(NCc1ccco1)c1sc(=S)n2c1[nH]c(=O)c1ccccc12	none
S=C(c1ccc(N2CCOCC2)cc1)N1CCCCC1	none

High-throughput results as filed in PubChem.
